Reference: PubChem BioAssay (NCI)
About 79,000 compounds went through this panel and 15% of them were active in at least one assay; those are over-represented in the sample as a whole. Active and inactive are the calls of the source. Rule as the data show it: active = growth inhibition above about 70%; inactive = the rest.

Assay: NCI Yeast Anticancer Drug Screen. Data for the mlh1 rad18 strain (AID 175)
Details: S. cerevisiae mlh1 rad18 strain growth inhibition; at 50.0 µM; active compounds read high
Experimental: Growth inhibition of yeast strains with defined genetic alterations is measured as a screen for potential anti-cancer activity. Selected strains with alterations in DNA damage repair or cell cycle control were exposed to compounds and growth inhibition was measured relative to vehicle treated controls. The strain used in this assay is mlh1 rad18
For `Cc1ccc2oc(C)[n+](CCC(=O)O)c2c1`, the growth inhibition was 42% (inactive).
With `Clc1nc(Oc2ccccc2)nc(-c2cn(-c3ccccc3)c3ccccc23)n1` the growth inhibition was -6.35% (inactive).
For `O=C(CCc1ccc(O)cc1)N/N=C/c1cc(Br)ccc1O`, the growth inhibition was -20.6% (inactive).
With `CC(C)(C)c1cc(C2COC(=O)COCCOCC(=O)OCCOCCO2)cc(C(C)(C)C)c1O` (stereo not given) the growth inhibition was -60.5% (inactive).
With `Cc1cc(CSC(=N)N)c(C)cc1CSC(=N)N` the growth inhibition was -7.5% (inactive).
In the case of `O=C(OCC1OC(Oc2ccccc2CO)C(O)C(O)C1O)c1ccccc1` (stereo not given), the growth inhibition is reported as 0.45% (inactive).
For `COc1c(O)ccc(C2=Cc3ccc(O)cc3OC2)c1OC`, the growth inhibition was -25.6% (inactive).
For `C(=N\n1cnnc1)/c1ccc2c(c1)CCC2`, the growth inhibition was -20.4% (inactive).
For `CCCCCCCCCCCCCCCC(C)(C)O`, the growth inhibition was 5.1% (inactive).
With `COc1ccc(/C=N\NC(=O)OC(C)(C)C)c(OC)c1OC` the growth inhibition was -24.4% (inactive).
In the case of `CC(C)/C(Cl)=N/OC(=O)Nc1cccc(C(F)(F)F)c1`, the growth inhibition is reported as -91.7% (inactive).
In the case of `CC(/C=N/N1C(=O)c2ccccc2C1=O)c1ccccc1` (stereo not given), the growth inhibition is reported as -10.8% (inactive).
With `CCOC(=O)c1cc(C)nc2c1c(=O)n(-c1ccccc1)c(=O)n2CCCCN1CCN(c2ncccn2)CC1` the growth inhibition was -38.5% (inactive).
With `O=[N+]([O-])c1cccc(C=Nc2cccc(C(F)(F)F)c2)c1` the growth inhibition was -12.2% (inactive).
For `C[C@@H]1C[C@@H]2OC(=O)[C@]3(C)[C@H]2[C@@H](OC3(C)O)[C@]2(C)C(=O)C=C[C@@H]12` (stereo not given in full), the growth inhibition was -35.5% (inactive).
In the case of `COc1cc(/C=C(/C#N)C(N)=O)ccc1O`, the growth inhibition is reported as -54.9% (inactive).
In the case of `COc1ccc2cc1Oc1ccc(cc1)CC1c3cc(OC)c(cc3CCN1C)Oc1c(OC)c(OC)cc3c1C(C2)N(C)CC3` (stereo not given), the growth inhibition is reported as -43.3% (inactive).
In the case of `COc1ccc(CCN2C(=O)CSC2=S)cc1OC`, the growth inhibition is reported as -2.6% (inactive).
For `CC(C)c1nc(-c2ccccc2)c(-c2ccccc2)[nH]1`, the growth inhibition was 54.7% (inactive).
With `O=C(CN1CCOCC1)Nc1cccc(C(F)(F)F)c1` the growth inhibition was -35.4% (inactive).
For `CCCCCCCCCCCCOc1ccc(C)cc1`, the growth inhibition was 5.3% (inactive).
With `COc1cc(/C=C2\CN(C)C(=O)C2=O)ccc1O` the growth inhibition was -12.2% (inactive).
In the case of `c1ccc(-c2cccc3ccccc23)cc1`, the growth inhibition is reported as 16.4% (inactive).
For `CC(C)c1cc(C(=O)O)c(O)c(C(C)C)c1.CC(C)c1cc(C(=O)O)c(O)c(C(C)C)c1.[Cu]`, the growth inhibition was 54.6% (inactive).
In the case of `COc1ccc(C(CCl)(CCl)c2ccc(OC)c(N)c2)cc1N`, the growth inhibition is reported as 28.6% (inactive).
With `CCCCC1C(=O)N(c2ccc(S(=O)(=O)Nc3ccccn3)cc2)N(c2ccc(O)c(C(=O)O)c2)C1=O` (stereo not given) the growth inhibition was 8.85% (inactive).
For `O=C1CCC2CN3CCc4c([nH]c5ccccc45)C3CC2C1` (stereo not given), the growth inhibition was 32.7% (inactive).
In the case of `C=CCNC(=S)N/N=C\c1cc(OC)c(OC)c(OC)c1`, the growth inhibition is reported as -34.6% (inactive).
With `CCOc1ccc(Br)cc1C=O` the growth inhibition was 45.1% (inactive).
For `Cc1ccc(/C=N/Nc2nncc3ccccc23)s1`, the growth inhibition was 38.5% (inactive).
In the case of `C[N+](C)(CCNC(=O)c1cccc2cc3ccccc3nc12)Cc1ccc([N+](=O)[O-])s1`, the growth inhibition is reported as -36.7% (inactive).
For `NC(=O)C(c1ccccc1)N1CCCC1` (stereo not given), the growth inhibition was -0.55% (inactive).
With `C/C=C(/C)N(C(C)=O)N(C(C)=O)c1ccc([N+](=O)[O-])cc1[N+](=O)[O-]` the growth inhibition was -3.3% (inactive).
For `COc1c(OC)c(OC)c2c(c1OC)c(=O)c1ccccc1n2C`, the growth inhibition was -42.2% (inactive).
In the case of `CC(C)Cc1ccc(C(C)C(=O)O)cc1` (stereo not given), the growth inhibition is reported as 3.25% (inactive).
In the case of `CCCCCCCCCCCCOc1ccccc1`, the growth inhibition is reported as 7.6% (inactive).
In the case of `CC(C)=CC(O)C/C(C)=C/CC/C(C)=C/CCC1(C)C(CCCO)/C(=C(/C)C=O)CCC1(C)O` (stereo not given), the growth inhibition is reported as -52.9% (inactive).
For `CC(=O)[C-](C(C)=O)c1ccccc1.CC(=O)[C-](C(C)=O)c1ccccc1.CC(=O)[C-](C(C)=O)c1ccccc1.[Cl-].[Zr+4]`, the growth inhibition was 1.65% (inactive).
In the case of `C1CCCCNCCC1`, the growth inhibition is reported as -27.3% (inactive).
With `CCCN1CCc2cc(OC)c(OC)cc2C1Cc1ccc(OC)c(OC)c1` (stereo not given) the growth inhibition was -5.7% (inactive).
